Hits are enriched below; roughly 3.2% of the tested compounds scored in any of these assays.
NadD block – inhibitors of S. aureus NadD, primary screen, biochemical, colorimetric, uHTS | inhibition, % at 20 µM | Nicotinate-nucleotide adenylyltransferase NadD (Staphylococcus aureus N315) | purified NadD enzyme, colorimetric absorbance read-out | 0.78% of 360,000 active; in the data active = inhibition above about 26%
MsrA act – bovine MsrA enzyme activators, primary screen, biochemical, absorbance, HTS; AID 602163, 2012; 0.3% of 360,000 active; activation, % at 10.6 µM; purified bovine MsrA, absorbance read-out; in the data active = activation above about 7.5%;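 also: 0% = vehicle and 100% = reference activator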
MsrA inh – bovine MsrA enzyme inhibitors, primary screen, biochemical, absorbance, HTS; Methionine sulfoxide reductase A (Bos taurus); purified bovine MsrA, absorbance read-out; inhibition, % at 15.5 µM; 0.75% of 360,000 active; in the data active = inhibition above about 4.5%;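 also: 0% = vehicle wells with enzyme and 100% = reference inhibitor wells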
DAGLB inh – DAGLB lipase inhibitors, primary screen, biochemical, fluorescence, HTS | Diacylglycerol lipase-beta (Homo sapiens), Q8NCG7 | HEK293T DAGLB membrane lysate, EnzChek fluorogenic substrate | inhibition, % at 5.17 µM | 0.059% of 340,000 active | AID 504411, 2011; in the data active = inhibition above about 34%;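 also: 0% = enzyme with vehicle and 100% = wells lacking enzyme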
DSG3 Ab inh – inhibitors of pemphigus antibody binding to DSG3, primary screen, biochemical, bead-based, flow cytometry, scFv-GFP; Desmoglein-3 (Homo sapiens), P32926; DSG3-coupled beads, scFv-anti-DSG3-GFP binding; stronger effect = lower value; binding (percent of control), % at 10 µM; 0.48% of 310,000 active;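 active = binding more than 3 SD below its plate's average and above zero; inconclusive = below that plate limit but binding exactly zero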;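 also: hits lower antibody fragment binding to DSG3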
Target sequence (P32926 whole entry, looked up, the tested form may be a part): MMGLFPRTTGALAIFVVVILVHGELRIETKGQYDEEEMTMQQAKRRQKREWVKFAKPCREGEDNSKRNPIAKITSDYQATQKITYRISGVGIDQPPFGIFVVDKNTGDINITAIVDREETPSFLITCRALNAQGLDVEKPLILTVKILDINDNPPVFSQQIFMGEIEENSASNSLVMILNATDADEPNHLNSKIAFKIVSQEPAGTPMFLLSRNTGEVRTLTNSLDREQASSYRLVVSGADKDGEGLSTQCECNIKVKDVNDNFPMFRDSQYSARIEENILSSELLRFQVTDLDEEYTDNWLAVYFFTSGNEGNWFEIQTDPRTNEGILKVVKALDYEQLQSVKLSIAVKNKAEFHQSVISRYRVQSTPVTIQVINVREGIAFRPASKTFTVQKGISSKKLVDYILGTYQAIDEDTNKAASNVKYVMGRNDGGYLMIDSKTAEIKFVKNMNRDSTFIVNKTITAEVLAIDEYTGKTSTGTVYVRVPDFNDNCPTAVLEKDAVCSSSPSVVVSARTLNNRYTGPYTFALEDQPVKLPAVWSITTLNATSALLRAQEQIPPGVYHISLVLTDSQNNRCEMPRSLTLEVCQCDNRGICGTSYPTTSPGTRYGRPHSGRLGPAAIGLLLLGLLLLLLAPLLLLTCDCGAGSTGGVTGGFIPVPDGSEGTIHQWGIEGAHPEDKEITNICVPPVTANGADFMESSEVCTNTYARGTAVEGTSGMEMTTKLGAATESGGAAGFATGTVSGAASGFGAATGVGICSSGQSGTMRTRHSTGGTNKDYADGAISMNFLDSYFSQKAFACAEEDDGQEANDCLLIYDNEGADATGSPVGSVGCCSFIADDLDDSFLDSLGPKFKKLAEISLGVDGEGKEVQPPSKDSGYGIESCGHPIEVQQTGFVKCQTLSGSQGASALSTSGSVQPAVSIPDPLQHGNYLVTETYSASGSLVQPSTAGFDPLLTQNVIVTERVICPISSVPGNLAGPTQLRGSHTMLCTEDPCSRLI
rCAG binder-1 – binders of r(CAG) RNA repeats, primary screen, biochemical, fluorescence | AID 651821, 2012 | 1.3% of 370,000 active | inhibition, % at 3 µM | r(CAG) RNA repeat, TO-PRO-1 dye displacement fluorescence;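 active = inhibition above the plate cutoff, the mean of all test compounds on that plate plus 3 SD, cut at about 35% in these data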;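 also: 0% = DMSO alone and 100% = 100 µM mitoxantrone as full dye displacement; higher means more dye released from RNA so lower well fluorescence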
rCAG bind conf – small molecules binding CAG repeat RNA – biochemical, fluorescence, confirmation. r(CAG) RNA repeat, TO-PRO-1 dye displacement fluorescence. 70% of 4,300 active. inhibition, % at 3 µM. shares compounds with rCAG binder-1. AID 652065, 2013;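 active = inhibition above a per-plate cutoff, the mean inhibition of sample wells plus 3 SD, cut at about 35% in these data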;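 also: loss of TO-PRO-1 fluorescence as compound displaces dye from 1x1 AA loop RNA; 0% = DMSO only wells and 100% = 100 µM mitoxantrone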
dCAG dye counter – displacement of TO-PRO-1 from CAG DNA duplex, counter-screen for rCAG RNA repeat binder project, biochemical, fluorescence, TO-PRO-1 dye, d(CAG) DNA oligo | d(CAG) DNA oligo TO-PRO-1 dye displacement | 94% of 4,300 active | inhibition, % at 3 µM | shares compounds with rCAG binder-1;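 active = inhibition above its plate's cutoff, the mean test-well inhibition plus 3 SD, cut at about 4.8% in these data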;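 also: 0% = DNA dye mix with DMSO and 100% = 100 µM mitoxantrone; hits displace the dye from DNA and so lower well fluorescence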
dCAG dye DR – inhibitors of DNA CAG/GTC TO-PRO-1 complex, dose response, counter-screen for rCAG RNA repeat binder project, biochemical, fluorescence, TO-PRO-1 dye; IC50, µM; 20% of 250 active; shares compounds with rCAG binder-1; DNA CAG/GTC duplex TO-PRO-1 dye displacement fluorescence; in the data active = IC50 below about 10 µM
dCAG DNA bind – TO-PRO-1 dye complex inhibitors on d(CAG) DNA, dose response, counter-screen, biochemical, fluorescence, late stage; shares compounds with rCAG binder-1; d(CAG) DNA duplex TO-PRO-1 dye displacement; IC50, µM; 80% of 30 active
rCAG binder-2 – molecules binding r(CAG) RNA repeats, late stage dose response, late-stage follow-up, biochemical, fluorescence, dose response, powder samples | shares compounds with rCAG binder-1 | r(CAG) RNA TO-PRO-1 dye displacement | IC50, µM | 100% of 30 active | AID 720651, 2013
* = called active by the depositor; ? = inconclusive; nt = not tested or not shown. Unless noted, no rule for the calls is given here.

SMILES	NadD block	MsrA act	MsrA inh	DAGLB inh	DSG3 Ab inh	rCAG binder-1	rCAG bind conf	dCAG dye counter	others
CCCCn1nnnc1C(CCSC)N1CCC2(CC1)C(=O)NCN2c1ccccc1 (stereo unspecified)	-5	1	0	nt	nt	1	nt	nt
COc1ccc(NC(=O)CN(C)C(=O)CSC(c2ccccc2)c2ccccc2)cc1	0	2	0	3	101	1	nt	nt
COc1ccc(C(c2nnnn2-c2c(C)cccc2C)N2CCC3(CC2)C(=O)NCN3c2ccccc2)cc1 (stereo unspecified)	8	-2	2	nt	nt	10	nt	nt
O=C(NCCN1CCC2(CC1)C(=O)NCN2c1ccccc1)c1cccnc1Cl	nt	nt	-1	nt	nt	1	nt	nt
CC(C)c1ccc(N2C(=O)NC(=O)/C(=C/C=C/c3ccco3)C2=O)cc1	8	-4	0	14	97	54*	29	9.4*
CC(C)CN1Cc2ccccc2-n2nncc2C1	-6	-2	-1	1	nt	1	nt	nt
O=C1NC(=O)N(Cc2ccccc2)C(=O)/C1=C\c1ccco1	10	-2	0	6	87	48*	35*	11*
CCc1ccc(N2C(=O)NC(=O)/C(=C\C=C\c3ccco3)C2=O)cc1	7	-2	1	6	103	45*	19	9.3*
CC(C)c1ccc(-n2c(O)c(/C=N/NC(=O)c3ccncc3)c(=O)[nH]c2=O)cc1	4	-5	3	5	128	24	nt	nt
COc1ccc(N2C(=O)NC(=O)/C(=C\c3ccccc3[N+](=O)[O-])C2=O)cc1	4	2	0	2	100	7	nt	nt
N#Cc1ccc(NC(=S)N2Cc3cc(Br)ccc3-n3nncc3C2)cc1	nt	nt	0	nt	nt	11	nt	nt
CCOc1ccc(/C=C2/C(=O)NC(=O)N(CCc3ccc(F)cc3)C2=O)cc1	4	-11	-1	12	97	35*	3	2
CCCCN1C(=O)/C(=C/C=C/c2ccco2)C(=O)NC1=S	4	-5	1	4	82	76*	66*	26*	dCAG dye DR=3.1*;dCAG DNA bind=3.1*;rCAG binder-2=1.4*
CCOCCCNC(=O)Cn1nc(-c2ccc(OC)c(OC)c2)ccc1=O	-2	-2	1	-1	95	1	nt	nt
CC(C)(C)C1(CCO)C(=O)NC(=S)NC1=O	4	2	0	1	116	1	nt	nt
COc1ccc(CN2C(=O)NC(=O)/C(=C/c3ccoc3)C2=O)cc1	10	-7	2	-21	107	53*	45*	17*
CCOP(=O)(OCC)c1cccc(O)c1	0	-4	-1	1	84	0	nt	nt
CN(C)C(=O)Oc1ccc2c(c1)O/C(=C\c1cccc([N+](=O)[O-])c1)C2=O	-1	-1	0	0	92	5	nt	nt
O=C(O)c1cccc2c1NC(c1cccc([N+](=O)[O-])c1)C1CC(Sc3ccccc3[N+](=O)[O-])C(Cl)C21 (stereo unspecified)	60*	-9	1	15	99	76*	92*	74*
COc1ccc(-c2ccc3c(c2)CN(c2cccc(Cl)c2)Cc2cnnn2-3)cc1	8	0	-2	nt	nt	9	nt	nt
O=C(O)c1ccccc1-c1ccc(C=C2C(=O)N(c3ccccc3)C(=S)N(c3ccccc3)C2=O)o1	12	-5	3	4	116	57*	61*	26*
N[C@@H](Cc1ccc(N(CCCl)CCCl)cc1)C(=O)O	17	0	1	4	114	8	nt	nt
COc1ccc(C(SCC(NC(=O)OCc2ccccc2)C(=O)O)c2ccc(OC)cc2)cc1 (stereo unspecified)	1	-11	1	-2	107	53*	53*	14*
C=Cn1ccnc1P(=S)(c1ccccc1)c1nccn1C=C	6	-2	-1	1	89	-8	nt	nt
O=C1NC(=O)N(Cc2ccco2)C(=O)/C1=C/c1cccn1CCOc1ccccc1Cl	13	-5	-1	25	92	49*	11	5.7*
SMILES	NadD block	MsrA act	MsrA inh	DAGLB inh	DSG3 Ab inh	rCAG binder-1	rCAG bind conf	dCAG dye counter	others
CCc1ccccc1N1C(=O)/C(=C/c2ccc(N3CCN(C)CC3)o2)C(=O)NC1=S	10	-3	0	1	129	50*	48*	24*
CC1=C(O)C(=O)C=C2C1=CC=C1C2(C)CCC2(C)C3CC(C)(C(=O)O)CCC3(C)CCC12C (stereo unspecified)	47*	-7	2	18	90	50*	41*	9.5*
O=C1NC(=O)N(c2ccccc2)C(=O)/C1=C\c1ccc([N+](=O)[O-])s1	nt	nt	0	nt	103	43*	45*	18*
CN(C)C(=S)SSC(=S)N(C)C	-1	3	-1	-1	93	1	nt	nt
O=[N+]([O-])c1cccnc1N1CCCNCC1	-6	0	0	0	87	0	nt	nt
CCC(C)n1c(O)c(/C=N/N2CCOCC2)c(=O)[nH]c1=S (stereo unspecified)	-3	3	2	2	105	36*	2	0
Cc1cc2c(C(C)C)c(O)c(O)c(C=O)c2c(O)c1-c1c(C)cc2c(C(C)C)c(O)c(O)c(C=O)c2c1O	50*	-4	0	nt	nt	97*	94*	81*

Compound activity deposited in PubChem BioAssay by several laboratories.
